# PubChem BioAssay (Tox21)
# Several values for one entry are separate records, joined by “and”; a condition that tells them apart may be missing. Identical values can stand only once. A structure can be active in one record and inactive in another. Activity calls are given as the source filed them. Entries that show only a call come without a potency. Unless noted, the call rests on the fitted dose curve; in most records, active means well fitted curve in the direction sought with a large enough effect in the repeat runs; inconclusive means weak or mixed curves; inactive means no such curve, though single readings can be large; an effect the other way counts as inactive or inconclusive.
# Experiments:
# [1] = qHTS assay to identify small molecule antagonists of the glucocorticoid receptor (GR) signaling pathway - cell viability counter screen (AID 720693); conditions: GR-bla HeLa viability, CellTiter-Glo luminescence, 18 h, with 5 nM dexamethasone present; series mostly up to 58.5 µM; further: nearly all actives have a fitted effect of over 55% in size
# [2] = qHTS assay for identifying genotoxic compounds that show differential cytotoxicity against isogenic chicken DT40 cell lines with known DNA damage response pathways - wild type cell line (AID 743012); conditions: DT40 wild type chicken cells viability, CellTiter-Glo, 40 h; series mostly up to 68.4 µM; further: nearly all actives have a fitted effect of over 60% in size; further: potency means the concentration at half of the fitted maximal effect
# Method in brief: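 Viability by ATP luminescence (CellTiter-Glo, 30 min RT) after 40 h compound treatment at 37 C/5% CO2, using 300 parental DNA repair-proficient DT40 cells per well.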
# [3] = qHTS assay for identifying genotoxic compounds that show differential cytotoxicity against isogenic chicken DT40 cell lines with known DNA damage response pathways - Rev3 mutant cell line (AID 743014); conditions: chicken DT40 Rev3-/- viability, CellTiter-Glo, 40 h; series mostly up to 68.4 µM; further: nearly all actives have a fitted effect of over 55% in size; further: potency means the concentration at half of the fitted maximal effect
# [4] = qHTS assay for identifying genotoxic compounds that show differential cytotoxicity against isogenic chicken DT40 cell lines with known DNA damage response pathways - Rad54/Ku70 mutant cell line (AID 743015); conditions: DT40 Rad54/Ku70 mutant viability, CellTiter-Glo, 40 h; series mostly up to 66.8 µM; further: nearly all actives have a fitted effect of over 60% in size; further: potency means the concentration at half of the fitted maximal effect
# [5] = qHTS assay to identify small molecule antagonists of the androgen receptor (AR) signaling pathway - cell viability counter screen (AID 743033; further: nearly all actives have a fitted effect of over 45% in size; further: potency means the concentration at half of the fitted maximal effect); conditions: AR-bla HEK293 viability, CellTiter-Glo luminescence, 16 h; series mostly up to 58.5 µM
# [6] = qHTS assay to identify small molecule antagonists of the androgen receptor (AR) signaling pathway using the MDA cell line - cell viability counter screen (AID 743041; further: nearly all actives have a fitted effect of over 45% in size); conditions: MDA-kb2 viability, CellTiter-Fluor, 16 h, cells co-treated with R1881 androgen agonist; series mostly up to 70.3 µM
# Method in brief: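 Using the breast carcinoma line MDA-kb2 AR-luc, test chemicals were co-incubated with R1881 for 16 h; CellTiter-Fluor reagent, added at 15.5 h, provided a fluorescence measure of live cells.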
# [7] = test system: thyroid hormone receptor (rat, GH3 cells); assay: qHTS assay to identify small molecule agonists of the thyroid receptor (TR) signaling pathway (AID 743066; calls by dose curve); conditions: GH3.TRE-Luc cells, TR agonist luciferase, 24 h; series mostly up to 83.9 µM
# [8] = target: Estrogen receptor (Homo sapiens) (UniProt P03372); assay: qHTS assay to identify small molecule antagonists of the estrogen receptor alpha (ER-alpha) signaling pathway (AID 743069; active means well fitted curve in the direction sought with a large enough effect in the signal ratio in the repeat runs, not every such curve was filed as active; inconclusive means weak or mixed curves, or effect the other way; inactive means no such curve, though single readings can be large or run the other way; the % refers to the signal ratio; further: potency means the concentration at half of the fitted maximal effect); conditions: HEK293 ER-alpha-UAS-bla, beta-lactamase ratio, antagonist mode; series mostly up to 69.4 µM
# Sequence of Estrogen receptor (Homo sapiens) (P03372 whole entry, looked up): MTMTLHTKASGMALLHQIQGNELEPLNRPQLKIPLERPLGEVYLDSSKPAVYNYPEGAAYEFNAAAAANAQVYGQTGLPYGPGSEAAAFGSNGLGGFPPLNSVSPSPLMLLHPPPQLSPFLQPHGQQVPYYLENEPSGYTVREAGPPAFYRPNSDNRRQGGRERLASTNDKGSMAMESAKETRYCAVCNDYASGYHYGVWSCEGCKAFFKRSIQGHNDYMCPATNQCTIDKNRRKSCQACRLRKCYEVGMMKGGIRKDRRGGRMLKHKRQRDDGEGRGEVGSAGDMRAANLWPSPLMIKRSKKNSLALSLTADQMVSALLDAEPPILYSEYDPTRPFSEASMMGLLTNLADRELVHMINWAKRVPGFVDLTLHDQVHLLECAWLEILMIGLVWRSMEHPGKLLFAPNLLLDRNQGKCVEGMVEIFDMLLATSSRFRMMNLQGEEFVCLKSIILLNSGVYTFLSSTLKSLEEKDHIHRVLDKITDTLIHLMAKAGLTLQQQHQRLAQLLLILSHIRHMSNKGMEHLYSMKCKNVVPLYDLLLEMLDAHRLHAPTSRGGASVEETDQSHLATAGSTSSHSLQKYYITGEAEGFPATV
# Method in brief: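 Fluorescence intensity from a beta-lactamase FRET substrate served as the read-out. Cells: HEK293 with stably integrated ER-alpha-UAS-bla reporter. Agonist 17beta-estradiol was co-added with compounds; incubation 18 hr at 37C, substrate 2 hr at room temperature.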
# [9] = qHTS assay to identify small molecule antagonists of the estrogen receptor alpha (ER-alpha) signaling pathway - cell viability counter screen (AID 743074; calls by dose curve; further: nearly all actives have a fitted effect of over 45% in size); conditions: ERalpha-bla HEK293 viability, CellTiter-Glo luminescence, 18 h; series mostly up to 69.4 µM
# [10] = target: Estrogen receptor (Homo sapiens) (UniProt P03372); assay: qHTS assay to identify small molecule agonists of the estrogen receptor alpha (ER-alpha) signaling pathway (AID 743075; calls by dose curve; further: potency means the concentration at half of the fitted maximal effect); conditions: HEK293 ER-alpha-UAS-bla, beta-lactamase FRET ratio, 18 h; series mostly up to 70.1 µM
# [11] = target: Estrogen receptor (Homo sapiens) (UniProt P03372); assay: qHTS assay to identify small molecule agonists of the estrogen receptor alpha (ER-alpha) signaling pathway using the BG1 cell line (AID 743079); conditions: BG1Luc4E2 cells, ERE-luciferase agonist, 22 h; series mostly up to 70.3 µM; further: nearly all actives have a fitted effect of over 20% in size; further: potency means the concentration at half of the fitted maximal effect
# [12] = qHTS assay to identify small molecule antagonists of the estrogen receptor alpha (ER-alpha) signaling pathway using the BG1 cell line (AID 743080; calls by dose curve; further: nearly all actives have a fitted effect of over 25% in size; further: potency means the concentration at half of the fitted maximal effect); conditions: BG1Luc4E2 ERE-luciferase antagonist mode, luminescence; series mostly up to 70.3 µM
# Method in brief: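 Antagonist mode: compounds in DMSO were pinned onto BG1-Luc-4E2 cells alongside 17beta-estradiol agonist, incubated 21.5 h, and ERE-driven luciferase measured with ONE-Glo. Cytotoxicity was multiplexed using CellTiter-Fluor fluorescence.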
# [13] = qHTS assay to identify small molecule antagonists of the estrogen receptor alpha (ER-alpha) signaling pathway using the BG1 cell line - cell viability counter screen (AID 743081); conditions: BG1Luc4E2 viability, CellTiter-Fluor, 22 h; series mostly up to 70.3 µM;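 further: compound given together with 17beta-estradiol as the ER stimulus; nearly all actives have a fitted effect of over 45% in size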
# Aromatase (Homo sapiens) = Aromatase (Homo sapiens) (UniProt P11511); assay: qHTS assay to identify aromatase inhibitors (AID 743083); conditions: MCF-7 aro ERE, testosterone-driven ERE luciferase, 24 h; series mostly up to 70.3 µM; further: nearly all actives have a fitted effect of over 55% in size; further: potency means the concentration at half of the fitted maximal effect
# Sequence of Aromatase (Homo sapiens) (P11511 whole entry, looked up): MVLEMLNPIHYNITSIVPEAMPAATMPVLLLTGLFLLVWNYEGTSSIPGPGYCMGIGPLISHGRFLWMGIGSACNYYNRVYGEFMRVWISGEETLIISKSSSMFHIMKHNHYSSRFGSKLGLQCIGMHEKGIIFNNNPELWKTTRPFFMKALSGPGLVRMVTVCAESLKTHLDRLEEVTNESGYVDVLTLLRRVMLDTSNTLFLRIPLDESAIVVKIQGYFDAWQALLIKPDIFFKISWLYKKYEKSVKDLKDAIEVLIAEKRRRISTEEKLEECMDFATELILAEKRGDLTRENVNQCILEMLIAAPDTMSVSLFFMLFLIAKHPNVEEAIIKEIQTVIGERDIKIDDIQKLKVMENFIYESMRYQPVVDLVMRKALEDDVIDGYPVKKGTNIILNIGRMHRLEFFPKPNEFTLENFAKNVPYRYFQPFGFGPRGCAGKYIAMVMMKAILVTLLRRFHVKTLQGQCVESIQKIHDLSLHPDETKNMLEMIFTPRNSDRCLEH
# [14] = target: Androgen receptor (Homo sapiens) (UniProt P10275); assay: qHTS assay to identify small molecule antagonists of the androgen receptor (AR) signaling pathway (AID 743035; active means well fitted inhibition curve with a large enough effect in the signal ratio in the repeat runs, not every such curve was filed as active; inconclusive means weak or mixed curves, or effect the other way; inactive means no such curve, though single readings can be large or run the other way; the % refers to the signal ratio; further: potency means the concentration at half of the fitted maximal effect); conditions: HEK293 AR-UAS-bla, R1881-stimulated, beta-lactamase FRET, 16 h; series mostly up to 58.5 µM
# Sequence of Androgen receptor (Homo sapiens) (P10275 whole entry, looked up): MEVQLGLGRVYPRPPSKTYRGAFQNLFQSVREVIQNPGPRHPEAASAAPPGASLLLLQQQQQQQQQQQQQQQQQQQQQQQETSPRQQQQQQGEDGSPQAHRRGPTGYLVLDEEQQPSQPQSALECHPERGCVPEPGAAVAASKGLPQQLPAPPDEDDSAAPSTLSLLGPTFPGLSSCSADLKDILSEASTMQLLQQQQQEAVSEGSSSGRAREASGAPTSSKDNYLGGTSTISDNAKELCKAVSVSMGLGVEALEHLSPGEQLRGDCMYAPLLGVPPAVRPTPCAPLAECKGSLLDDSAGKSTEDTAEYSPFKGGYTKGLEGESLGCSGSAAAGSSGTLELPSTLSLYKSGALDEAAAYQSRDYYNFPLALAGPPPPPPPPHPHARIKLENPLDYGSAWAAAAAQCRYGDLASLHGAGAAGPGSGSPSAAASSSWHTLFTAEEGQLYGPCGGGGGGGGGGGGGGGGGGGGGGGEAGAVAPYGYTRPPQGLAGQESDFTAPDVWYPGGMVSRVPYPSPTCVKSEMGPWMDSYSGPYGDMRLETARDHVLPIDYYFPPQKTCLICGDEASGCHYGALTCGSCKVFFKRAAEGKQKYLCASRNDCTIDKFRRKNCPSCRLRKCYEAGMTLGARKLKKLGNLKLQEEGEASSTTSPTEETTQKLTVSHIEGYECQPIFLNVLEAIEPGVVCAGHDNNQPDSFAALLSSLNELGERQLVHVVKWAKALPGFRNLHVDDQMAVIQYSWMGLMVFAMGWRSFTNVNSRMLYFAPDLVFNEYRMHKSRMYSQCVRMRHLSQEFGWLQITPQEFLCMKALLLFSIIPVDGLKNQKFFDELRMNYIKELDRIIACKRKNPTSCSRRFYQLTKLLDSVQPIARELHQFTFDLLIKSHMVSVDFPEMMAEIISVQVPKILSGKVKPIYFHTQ
# Method in brief: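 Antagonist mode: AR-bla HEK293 cells co-treated with test compounds and agonist R1881 for 16 h at 37C, 5% CO2. Beta-lactamase activity read as FRET fluorescence after 2 h room-temperature substrate loading.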
# [15] = target: Androgen receptor (Homo sapiens) (UniProt P10275); assay: qHTS assay to identify small molecule agonists of the androgen receptor (AR) signaling pathway (AID 743036; active means well fitted activation curve with a large enough effect in the signal ratio in the repeat runs, with a control signal flat, not every such curve was filed as active; inconclusive means weak or mixed curves, or effect the other way; inactive means no such curve, though single readings can be large or run the other way; the % refers to the signal ratio); conditions: HEK293 AR-UAS-bla GripTite, beta-lactamase FRET ratio, 16 h; series mostly up to 62.4 µM
# Method in brief: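 Reporter line: GeneBLAzer AR-UAS-bla-GripTite (HEK293). Steps: plate cells, 4 h rest, add compounds, 16 h at 37C, add LiveBLAzer B/G substrate, 2 h at RT, read fluorescence.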
# [16] = target: Androgen receptor (Homo sapiens) (UniProt P10275); assay: qHTS assay to identify small molecule agonists of the androgen receptor (AR) signaling pathway using the MDA cell line (AID 743040; further: nearly all actives have a fitted effect of over 20% in size); conditions: MDA-kb2 AR-luc cells, MMTV luciferase, 16 h; activity change: at 70.3 µM (top of the series), stronger effect = higher value
# Method in brief: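 Stable MMTV-luciferase reporter in MDA-kb2 cells; note the promoter carries GR as well as AR response elements. 16 h compound treatment, 37C, 0% CO2; ONE-Glo luminescence endpoint.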
# [17] = target: Androgen receptor (Homo sapiens) (UniProt P10275); assay: qHTS assay to identify small molecule antagonists of the androgen receptor (AR) signaling pathway using the MDA cell line (AID 743042; further: nearly all actives have a fitted effect of over 55% in size; further: potency means the concentration at half of the fitted maximal effect); conditions: MDA-kb2 AR-luc, MMTV luciferase, R1881 antagonist, 16 h; series mostly up to 70.3 µM
# Method in brief: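 Antagonist mode: compounds plus R1881 agonist added to MDA-kb2 AR-luc cells, incubated 16 h at 37C. Luciferase reporter luminescence quantified, with multiplexed CellTiter-Fluor readout for cell viability.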
# [18] = qHTS assay to identify small molecule antagonists of the thyroid receptor (TR) signaling pathway - cell viability counter screen (AID 743064); conditions: GH3.TRE-Luc viability, CellTiter-Fluor, 24 h; series mostly up to 70.3 µM; further: nearly all actives have a fitted effect of over 50% in size; further: potency means the concentration at half of the fitted maximal effect
# Method in brief: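 Plate GH3.TRE-Luc cells; incubate 4 h at 37 °C; add compound, then T3 to 1 nM final; incubate 23.5 h; add CellTiter-Fluor; incubate 30 min at 37 °C, 5% CO2; read fluorescence.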
# [19] = qHTS assay to identify small molecule antagonists of the thyroid receptor (TR) signaling pathway (AID 743065); conditions: GH3.TRE-Luc, T3-stimulated luciferase inhibition, 23.5 h; series mostly up to 70.3 µM; further: nearly all actives have a fitted effect of over 55% in size; further: potency means the concentration at half of the fitted maximal effect
# Method in brief: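 Antagonism measured as loss of luciferase signal in GH3 cells stably carrying a TRE-luciferase reporter, co-treated with compound and T3 (1 nM final) for 23.5 h at 37 C. Viability was read in the same well by CellTiter-Fluor.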
Compound,Potency [1],Potency [2],Potency [3],Potency [4],Potency [5],Potency [6],Potency [7],Potency [8],Potency [9],Potency [10],Potency [11],Potency [12],Potency [13],Potency (Aromatase (Homo sapiens)),Potency [14],Potency [15],Potency [16],Potency [17],Potency [18],Potency [19]
CCC(C)(c1ccc(O)cc1)c1ccc(O)cc1,inactive,27.3 µM (active),61.1 µM (active) and 34.4 µM (active),30.6 µM (active),inactive,inactive,inactive,616 nM [inconclusive] (active) and 309 nM [inconclusive] (active),inactive,195 nM [inconclusive] (active) and 1.95 µM [inconclusive] (active),243 nM (active) and 273 nM (active),inactive,inactive,61.1 µM (active) and inactive,–,–,–,–,–,–
CC(C)Oc1cc(-n2nc(C(C)(C)C)oc2=O)c(Cl)cc1Cl,inactive,–,6.11 µM (active),60.3 µM (active) and 4.86 µM (active),11 µM (active),inactive,inactive,61.6 µM [inconclusive] (active),inactive,inactive,–,47.9 µM (active),inactive,60.3 µM (active) and 17.2 µM (active),43 µM (active) and 12.3 µM (active),inactive,inactive,38.6 µM (active),53.7 µM (active),–
Cc1cc(Cl)ccc1OCCCC(=O)O,inactive,–,inactive,inactive,inactive,inactive,inactive,–,–,–,–,–,inactive,inactive,–,–,inactive,inactive,inactive,inactive
NNC(N)=S,inactive,28.4 µM (active),20.1 µM (active),28.4 µM (active),14.3 µM (active),–,inactive,inactive,–,inactive,inactive,inactive,inactive,50.4 µM (active) and inactive,–,–,–,–,inactive,–
ClC1C(Cl)C(Cl)C(Cl)C(Cl)C1Cl (stereo unspecified),inactive,inactive and 54.5 µM (active),inactive and 48.6 µM (active) and 24.3 µM (active),inactive and 48.6 µM (active) and 17.2 µM (active),inactive,inactive,inactive,–,inactive,–,–,–,inactive,inactive and 54.5 µM (active),–,–,–,–,inactive,–
CCOC(=S)S,inactive,24.3 µM (active) and 16.3 µM (active),21.7 µM (active) and 16.3 µM (active),24.3 µM (active) and 16.3 µM (active),13.8 µM (active) and 8.26 µM (active),–,inactive,–,inactive,–,–,–,inactive,68.6 µM (active) and 58 µM (active),–,–,–,–,inactive,51.7 µM (active)
N[C@@H](Cc1ccc(N(CCCl)CCCl)cc1)C(=O)O,inactive,–,75 nM (active) and 117 nM (active),2.37 µM (active) and 8.28 µM (active),inactive,inactive,–,–,–,–,–,–,inactive,–,–,–,–,–,10.6 µM (active) and 26.2 µM (active),–
C[C@]12CCC(=O)C[C@@H]1CC[C@@H]1[C@@H]2CC[C@]2(C)[C@@H](O)CC[C@@H]12,–,26.6 µM (active) and inactive,–,inactive,inactive,inactive,inactive,–,inactive,–,–,–,inactive,inactive,–,–,–,–,inactive,–
Oc1cc(Cl)ccc1Cl,inactive,–,inactive,inactive,inactive,inactive,inactive,–,–,–,–,–,inactive,inactive,–,–,–,–,inactive,inactive
O=[N+]([O-])c1cccc2ccccc12,inactive,–,inactive,inactive,inactive,inactive,inactive,inactive,inactive,inactive,inactive,inactive,inactive,inactive,–,–,–,–,inactive,–
CCCCOCCOP(=O)(OCCOCCCC)OCCOCCCC,inactive,–,54.5 µM (active),48.6 µM (active),inactive,inactive,inactive,inactive,–,inactive,inactive,inactive,inactive,inactive,–,–,–,–,54.5 µM (active) and inactive,–
CN(C)C(=O)Nc1ccc(Cl)cc1,inactive,–,–,–,inactive,inactive,inactive,–,inactive,–,–,–,inactive,inactive,–,–,–,–,inactive,–
Nc1c(Cl)cc([N+](=O)[O-])cc1Cl,inactive,–,inactive and 61.1 µM (active),inactive and 61.1 µM (active),–,inactive,inactive,inactive,inactive,inactive,inactive,inactive,inactive,inactive,–,inactive,inactive,inactive and 61.1 µM (active),inactive,–
CN(C)c1ccc(C(=O)c2ccc(N(C)C)cc2)cc1,inactive,–,762 nM (active) and 969 nM (active),1.35 µM (active) and 1.37 µM (active),inactive,inactive,inactive,–,inactive,–,–,–,inactive,inactive,–,–,–,–,30.3 µM (active) and inactive,5.39 µM (active) and 1.09 µM (active)
